This passage reports growth results from PubChem BioAssay (NCI).

About 83,000 compounds went through this panel and 20% of them were active in at least one assay; those are over-represented in the sample as a whole.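 Note: values are percent growth. 100 is the growth of untreated cells, values between 100 and 0 indicate rising inhibition; between -100 and 0 indicates cell death.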 The source made the active and inactive calls. Rule for the calls: active = growth percent below 10; inactive = the rest.

The test system of the experiment is HL-60(TB) leukemia. The experiment is described as follows: NCI-60 one-dose screen, 48 h (100 = growth as untreated, 0 = no growth, -100 = all killed). The settings on record: 10 µM unless noted.
Turning to `Nc1c(C(=O)Nc2ccnc3ccccc23)sc2nc3c(cc12)CN(Cc1ccccc1)CC3`, the growth is 32.7% (inactive). Next, `COC(=O)c1cnc2c(c1)Oc1ccccc1-c1ccnn1-2`: 98.3% (inactive). As for `CC1(COc2ccc3c(c2)ncn3-c2ccc3cccc(N4CCC(N)CC4)c3n2)COC1`, the growth was -46.9% (active).
